Reference: the supplement of paper PMC10681739
Whole data set: some 4,000 sequences, median “arbitrary fluorescence units” near 830, cut for the highest 2% near 6,500. The sample as a whole holds a higher share of the highest values than the screen did.

Target: RUNX1 (UniProt Q01196)
Assay: RUNX1 binding intensity (PBM fluorescence), RUNX1 alone (arbitrary fluorescence units); higher = stronger binding
Details: RUNX1 concentration 2 nM; ETS1 concentration 0 nM
Method: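 gcPBM on 36-bp genomic-derived probes (partner site mutated) containing one RUNX1 site and no ETS1 site. Recombinant human RUNX1 (2 nM) was incubated alone or with ETS1 (25 nM) and detected by anti-RUNX1 antibody fluorescence. Values are medians over 4 replicate spots (not normalised). The probes sit in constant array flanks that are not printed.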

Sequence of RUNX1 (Q01196 whole entry): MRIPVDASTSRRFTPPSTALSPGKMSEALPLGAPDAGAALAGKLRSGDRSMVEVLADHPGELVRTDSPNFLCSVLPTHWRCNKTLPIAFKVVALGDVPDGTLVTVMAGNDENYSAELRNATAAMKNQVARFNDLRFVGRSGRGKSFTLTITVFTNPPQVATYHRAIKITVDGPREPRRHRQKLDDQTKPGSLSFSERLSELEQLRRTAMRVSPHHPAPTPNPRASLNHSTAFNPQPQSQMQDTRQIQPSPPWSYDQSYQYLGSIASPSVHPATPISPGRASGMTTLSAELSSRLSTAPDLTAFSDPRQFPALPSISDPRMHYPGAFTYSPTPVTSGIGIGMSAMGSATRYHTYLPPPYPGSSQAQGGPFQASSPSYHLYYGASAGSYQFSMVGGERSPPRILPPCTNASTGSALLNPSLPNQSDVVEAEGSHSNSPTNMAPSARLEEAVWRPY

Sequence	RUNX1 binding intensity
CCTCTCTGTGGTTCTGCCTGGAATACGCAAGGCAGG	1050
AGGCTGTTGTGGGTTGCGCCGCTTCGGAGGTGGGAG	846
AGCGCCACCGCAGTGATGCAAGTCGGCAGTTGTAGT	926
AAAACCACATTGCCTGTGCTGCAGGCTGGAAAGCTG	879
ATTTCCATTTACGGACTCTTCTCCTGCCCGCAGGGC	1020
ACCCACTTGCTGTTAGAGCATCTTTGCAACCACAGG	729
CTCTCCAGACCGCGCATTTTGGGTCTCGGAGGAGGT	735
AGCGCCTTACCCGCGGCACACCCATTTGCTGACCCC	1120
CACCTCCCACTCACCACAGAGTTTCATGGTGTTTTA	1090
GCTGAGTGCGGGTGGCCTGGGCCGAAGGCTCAGCGG	724
GTTTTCAAGGCAGCAAGTGGCTGTGGTGGCACGGAG	837
TCGCCCGCCGCTTCATGTCGCGGCGCCGCAGAGGCC	781
TACCTAGACCCTTGCCGCCCTTACCGCGGCCAGACA	901
GGTGTTACACCGCAGCCTTCCATGAAGGGGCAGGGG	1220
AACCCCTTGCACCGCGGACACAGCTTCTTCTTCCCC	1080
TATTCAGCAGCAAAGGAGAGAGTCTGTGGTATCTGC	708
CTTGTGGCTCCTTTCCACCCGCCCCGTAAGCCGGCC	930
TGTTACCACTGTTAGACTAGAGAGCATGCTGTTGTT	841
GACAAGCCATGTGGTTGCTGGCAGGCAATCTCAGTC	1430
ACTGTGCGTTGAGGTCGTCCGCCATCTGCTGCAGCT	745
CGAGTCAGCAAATCACAGCTCTGCGGGTGGGCTCCT	739
TTGGCCTCGCCGGGACCCCTTGCACCGCGGACACAG	776
CTTGTAGTCAGGTGGTTGGGCAGGGTGTTTCTCATG	807
TCCTGTGGCTTTGGGGTTCCTTGTTGCCTGGGCTGG	1110
ACGAGGTTTCGTGCAGGCTCCAGCCGAGACCACATC	744

Sequence	RUNX1 binding intensity
AACTAGTTCGTTCCTTATGCGGCCCAGGGCTCCACC	893
CAGGGGGCCCCACATGCCGCTCTTGCTGCCCAGGTC	798
CAGGCTGCTGTGGCTACTGCAGCACTGCCTCCCGCT	741
ACGTCATCCCGCAGGGCTGGCGCGCCCGGCGCAGTC	779
GTAGGGGAGGGACCGCAGGGAGGCGGCAGTCCTTGT	931
TCGCTTACGGTGTCGGTTACAGACTGTGGTTGCCAT	812
ATCTTGTTCAGGCTCAAAGGGAAACCGCTGCTTTTC	914
TTTATCCTTATTTGCTGGCTTCGCCCACAAGCACAG	1010
CATGACCTCCTCGCACAAGAATGCGGGGGTGGGGGT	1050
GGGCTTGACCGCCATGTTTGAAGCGGGCGCAAAAAA	758
TAGGGGGGCGCGGTGAGCCCCGGCGGGAATCGAAGC	716
CACTCCCCTCCCGCGGTCACACTTCAGGCGGCCACC	1460
GACGTAAGCCGAGAGGCTCCCGTAAGCGGTCTTGAG	733
TCAAAGCTGCGGGGTTTCATTGCCTGTTCCTGAACA	693
CCCCACATACGGGGGCCGGGGCCGGGCTGTGGGCTT	755
GTATGGGAGGTGATCTGGCTGCAAACCGCAAGAGAG	8250
AATTAAATTGTGGTAGATAGTAAAAGGACGTAGTTA	943
CTTGTTCTATCTCCTGTTTGTGGTGAGTGACTGTCT	1370
CAGAACGGTCCCTGGAACACTGCGGTTCCCGCCTGG	874
TTCTGTGGGGACAATTAGGGTTTCTGGGTTTTCTGA	865
TACGACTTCAAGGCGGTCAACATCCAGGGCAAACTG	730
CTACCGGGAGTGCGGGTCGCGCTTCAGGCGGCGTCC	724
GGCTTACGGCGGGGTACCCTCCTCTGTGGGCGGGGC	715
ACGCCCGCTGACCACACTGGCGACGTCCCTCTCTGT	1400
GCTGCGGCGGCGGCGAAGAGACAACCTCCGCTGGAA	793
